The text below walks through data of PubChem BioAssay.

The structures appear in SMILES notation. “And” between values parts separate entries of the source, which are not always exact repeats. Equal entries are not always repeated. The source made the active and inactive calls.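 Rule for the calls, unless noted: active = compounds whose cell count with miR-34 switched on is under 0.7 times the count with it off; inactive = the rest.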

A short description of test [1]: sensitizers of A549 cells to miR-34 induction, primary screen, imaging, A549 dox-inducible miR-34, nuclei and caspase counts (AID 1347080). Note: test concentration not given here. Particulars: A549 miR-34 inducible, Hoechst nuclei count, 48 h.
A short description of test [2]: survival rescue of mitochondrial mutant cells in low glucose, primary screen, MELAS cybrids, Rieske KO mouse fibroblasts, CellTiter-Glo (AID 1508586;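 active = mean z-score across replicates of 1.96 or higher in either the MELAS or the Rieske mutant cell line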;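 note: test concentration not given here; z relative to plate mean and SD of compound and empty wells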).
Test [3] is described as follows: viability rescue of complex I mutant cybrids, primary screen, cell-based, galactose medium, ATP luminescence (AID 1645843;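 active = z-score of at least 1.8 in each of two replicates, scored against plate mean and spread of sample wells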;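 note: positive z means more ATP and so rescue of galactose-driven cybrid death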). Particulars: complex I mutant cybrid cells, 72 h, stronger effect = higher value.
The mark [4] stands for this setting: stronger effect = lower value, cell number ratio, induced over uninduced.
The mark [5] stands for this setting: measured here: relative caspase fold change +Dox/-Dox.
Setting [6] is: measured here: total cells with miR-34 induction, stronger effect = lower value.
Where [7] appears, read: measured here: total cells without miR-34 induction.
The mark [8] stands for this setting: MELAS cybrid survival, CellTiter-Glo 48 h, stronger effect = higher value.
Where [9] appears, read: Rieske KO mouse fibroblast survival, CellTiter-Glo 72 h.

Take `CCNC(=O)c1cccnc1N1CCN(c2ccc(Cl)cc2)CC1`: the fold change in test [1] (setting [4]) was 0.873 (inactive); in test [1] (setting [5]) it was 0.821. Moreover, the cell count in test [1] (setting [6]) was determined as 7830; in test [1] (setting [7]) it was 8970. The results for the z-score in test [2] (setting [8]), in test [2] (setting [9]) and in test [3] were -0.247, 2.02 and 0.35 (inactive), respectively.
`Cc1cc(=O)oc2cc(OC3OC(CO)C(O)C(O)C3O)ccc12` (stereo unspecified): the fold change was 0.875 (inactive) in test [1] (setting [4]) and 0.68 in test [1] (setting [5]). Moreover, the cell count in test [1] (setting [6]) turned out to be 8660; in test [1] (setting [7]), 9900. The z-score is 0.734 (inactive) in test [2] (setting [8]), -0.54 in test [2] (setting [9]) and 0.72 (inactive) in test [3].
`CC(C)C(N)C(=O)OCCOCn1cnc2c(=O)[nH]c(N)nc21` (stereo unspecified): the fold change in test [1] (setting [4]) is 0.946 (inactive) and 0.861 (inactive); in test [1] (setting [5]), 1.94 and 0.803. Besides, the cell count in test [1] (setting [6]) is 9720 and 8030; in test [1] (setting [7]), 10300 and 9320. In addition, the z-score in test [2] (setting [8]) was -0.311 (inactive); in test [2] (setting [9]), 0.593; in test [3], 0.365 (inactive).
For `Cc1cc(-c2cnn(CC(=O)Nc3ccnn3Cc3ccccc3)c2)nc(N)n1`, the fold change was 0.926 (inactive) in test [1] (setting [4]) and 0.917 in test [1] (setting [5]). The cell count amounted to 8320 in test [1] (setting [6]) and 8980 in test [1] (setting [7]). The z-score in test [2] (setting [8]) was -0.562 (inactive); in test [2] (setting [9]) it was 0.0522; in test [3], -0.58 (inactive).
With `COc1ccc(OC)c(-c2nc3ccccc3o2)c1`, the values for the fold change in test [1] (setting [4]) and in test [1] (setting [5]) were 0.826 (inactive) and 1.28, respectively. For the same molecule, the cell count in test [1] (setting [6]) came out at 6950; in test [1] (setting [7]), 8410. For the same molecule, the z-score in test [2] (setting [8]) was 0.0538 (inactive); in test [2] (setting [9]), 0.572; in test [3] it was -0.51 (inactive).
In the case of `CCn1ccnc1CN(C)C(=O)c1cc(-c2cnc(N)nc2)nc2cc(C)ccc12`, the fold change in test [1] (setting [4]) was 0.962 (inactive); in test [1] (setting [5]), 1.43. In addition, the results for the cell count in test [1] (setting [6]) and in test [1] (setting [7]) were 9170 and 9540, respectively. Further, the z-score in test [2] (setting [8]) is -0.0965 (inactive); in test [2] (setting [9]), 0.497; in test [3] it was 0.64 (inactive).
Turning to `CC1(C)CC(=O)c2c(N)ncnc2C1`, the fold change in test [1] (setting [4]) was 0.894 (inactive); in test [1] (setting [5]), 0.392. The cell count in test [1] (setting [6]) was 9160; in test [1] (setting [7]), 10200. Further, the z-score was 0.568 (inactive) in test [2] (setting [8]), -0.422 in test [2] (setting [9]) and 0.725 (inactive) in test [3].
For the molecule `O=C1CN(c2ncnc3nc[nH]c23)CCN1Cc1cccc(F)c1`, the fold change in test [1] (setting [4]) was 0.802 (inactive); in test [1] (setting [5]) it was 2.49. Besides, the cell count amounted to 7800 in test [1] (setting [6]) and 9720 in test [1] (setting [7]). For the same molecule, the z-score in test [2] (setting [8]) was -0.258 (inactive); in test [2] (setting [9]), -0.742; in test [3] it was -0.53 (inactive).
`Nc1nc(Nc2cccc(Cl)c2)sc1C(=O)c1ccc(F)cc1`: the fold change in test [1] (setting [4]) was 0.868 (inactive); in test [1] (setting [5]), 0.635. In addition, the cell count stood at 7020 in test [1] (setting [6]) and 8090 in test [1] (setting [7]). The z-score is 1.64 (inactive) in test [2] (setting [8]), 0.109 in test [2] (setting [9]) and -2.28 (inactive) in test [3].
`O=S(=O)(O)c1cccc2cccc(Nc3ccccc3)c12`: the fold change is 0.946 (inactive) in test [1] (setting [4]) and 0.486 in test [1] (setting [5]). Also, the cell count in test [1] (setting [6]) came to 8990; in test [1] (setting [7]), 9500. Further, the z-score was -0.258 (inactive) in test [2] (setting [8]), -0.0194 in test [2] (setting [9]) and 0.715 (inactive) in test [3].
`O=C(O)Cc1ccc(O)c([N+](=O)[O-])c1`: the fold change in test [1] (setting [4]) was 0.901 (inactive); in test [1] (setting [5]) it was 0.986. For the same molecule, the cell count came out at 8450 in test [1] (setting [6]) and 9380 in test [1] (setting [7]). In addition, the z-score in test [2] (setting [8]) was 0.677 (inactive); in test [2] (setting [9]) it was 0.189; in test [3], 1 (inactive).
As to `CN(C)C(=O)c1cc(-c2[nH]ncc2-c2ccccc2)c[nH]1`, the fold change in test [1] (setting [4]) is 0.875 (inactive); in test [1] (setting [5]), 0.578. Moreover, the cell count in test [1] (setting [6]) was determined as 7590; in test [1] (setting [7]), 8680. The z-score in test [2] (setting [8]) is 1.27 (inactive); in test [2] (setting [9]), 0.199; in test [3], -0.655 (inactive).
With `Cn1nc(NC(=O)Cn2ccc(-c3ccco3)n2)c2ccccc21`, the figures for the fold change in test [1] (setting [4]) and in test [1] (setting [5]) were 0.861 (inactive) and 2.39, respectively. Further, the cell count in test [1] (setting [6]) was 7120; in test [1] (setting [7]) it was 8270. Also, the z-score was 1.07 (inactive) in test [2] (setting [8]), 0.074 in test [2] (setting [9]) and 0.205 (inactive) in test [3].
Turning to `CC(C)=CCn1cnc(=N)c2[nH]cnc21`, the fold change is 0.911 (inactive) in test [1] (setting [4]) and 0.79 in test [1] (setting [5]). For the same molecule, the results for the cell count in test [1] (setting [6]) and in test [1] (setting [7]) were 8970 and 9850, respectively. For the same molecule, the figures for the z-score in test [2] (setting [8]), in test [2] (setting [9]) and in test [3] were -0.546 (inactive), -0.741 and 1.17 (inactive), respectively.
`CCOc1ccc(C=C2NCCc3cc(OCC)c(OCC)cc32)cc1OCC`: the fold change in test [1] (setting [4]) was 0.846 (inactive); in test [1] (setting [5]), 0.801. In addition, the results for the cell count in test [1] (setting [6]) and in test [1] (setting [7]) were 4950 and 5850, respectively. The z-score in test [2] (setting [8]) was -1.41 (inactive); in test [2] (setting [9]), -0.0245; in test [3], -2.65 (inactive).
Turning to `COc1ccc2c(C(=O)N(C)C3CCN(C)C3)cc(-c3cnn(C)c3)nc2c1` (stereo unspecified), the figures for the fold change in test [1] (setting [4]) and in test [1] (setting [5]) were 0.88 (inactive) and 1.02, respectively. In addition, the cell count in test [1] (setting [6]) was found to be 8530; in test [1] (setting [7]) it was 9700. Besides, the z-score in test [2] (setting [8]) was -0.325 (inactive); in test [2] (setting [9]), -0.194; in test [3], -0.495 (inactive).
For the molecule `Cc1nn(C)cc1-c1ccnc(N2CCCN(c3ccccc3)CC2)n1`, the fold change is 0.823 (inactive) in test [1] (setting [4]) and 0.527 in test [1] (setting [5]). In addition, the cell count worked out at 5610 in test [1] (setting [6]) and 6820 in test [1] (setting [7]). The results for the z-score in test [2] (setting [8]), in test [2] (setting [9]) and in test [3] were -1.06, 3.98 and 2.46 (active), respectively.
`Cc1ccc(-n2cc(-c3nc4c(cnn4Cc4cccnc4)[nH]3)cn2)cc1`: the fold change in test [1] (setting [4]) was 0.858 (inactive); in test [1] (setting [5]), 2.02. The cell count in test [1] (setting [6]) came out at 7150; in test [1] (setting [7]), 8340. Moreover, the z-score is 0.697 (inactive) in test [2] (setting [8]), 0.0385 in test [2] (setting [9]) and -0.445 (inactive) in test [3].
With `CN1CCN(Cc2cccc3cccnc23)CC1CCO` (stereo unspecified), the fold change in test [1] (setting [4]) is 0.928 (inactive); in test [1] (setting [5]) it was 1.86. The cell count was 8360 in test [1] (setting [6]) and 9010 in test [1] (setting [7]). The figures for the z-score in test [2] (setting [8]), in test [2] (setting [9]) and in test [3] were 0.709 (inactive), -1.63 and -0.585 (inactive), respectively.
Consider `c1ccc2c(c1)OCC(CNc1ncnc3nc[nH]c13)O2` (stereo unspecified), for which the results for the fold change in test [1] (setting [4]) and in test [1] (setting [5]) were 0.786 (inactive) and 0.972, respectively. The results for the cell count in test [1] (setting [6]) and in test [1] (setting [7]) were 6310 and 8020, respectively. Also, the z-score in test [2] (setting [8]) is -0.539 (inactive); in test [2] (setting [9]), 0.778; in test [3], -0.485 (inactive).
On to `COc1ccc(C=CC(=O)O)cc1O`, for which the fold change in test [1] (setting [4]) was 0.917 (inactive); in test [1] (setting [5]), 0.34. Besides, the cell count in test [1] (setting [6]) was 9250; in test [1] (setting [7]) it was 10100. Moreover, the values for the z-score in test [2] (setting [8]), in test [2] (setting [9]) and in test [3] were 0.642 (inactive), -0.171 and 0.285 (inactive), respectively.
For `Nc1nc(NCc2ccncc2)c2cn[nH]c2n1`, the fold change in test [1] (setting [4]) was 0.931 (inactive); in test [1] (setting [5]) it was 0.844. Also, the cell count in test [1] (setting [6]) stood at 8290; in test [1] (setting [7]), 8900. Also, the z-score in test [2] (setting [8]) is -0.45 (inactive); in test [2] (setting [9]), -0.366; in test [3], -0.535 (inactive).
As to `COc1ccc(CN2CCN(c3cc(C)nc(N)n3)CC2=O)cc1`, the fold change in test [1] (setting [4]) was 0.879 (inactive); in test [1] (setting [5]), 1.5. The cell count in test [1] (setting [6]) came out at 8130; in test [1] (setting [7]), 9240. Also, the values for the z-score in test [2] (setting [8]), in test [2] (setting [9]) and in test [3] were 0.162 (inactive), 0.559 and -0.615 (inactive), respectively.
